# Screens (PubChem BioAssay)
# Shown is part of a subset that was picked to be rich in hits.
# Pf Dd2 inh: blocks in vitro growth of P. falciparum Dd2 | Potency, µM (series often up to 28.9 µM), for the others: at the top dose activity, negative = inhibition, most hits filed as inhibitors | AID 1347417 | P. falciparum Dd2 growth, SYBR Green, 72 h | 120,000 compounds, 4.3% hits; active = well fitted inhibition curve with a large enough effect;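 note: plate controls were DMSO vehicle for no effect and reference drug for full effect; nearly all actives have a fitted effect of over 65% in size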
#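 Readout: SYBR Green fluorescence, 485 nm excitation, 535 nm emission, after ~16 h lysis at 37C. Before that, Dd2-infected red cells (2.5% hematocrit) grew 72 h with compound, 29 uM top final concentration.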
# Active calls of the source: *; i = inactive; [ ] = another dose, or the depositor's remark. Potency is the fitted concentration of half-maximal effect.
SMILES,Pf Dd2 inh
COc1ccc(CNC(=O)c2cc3c(N4CCSCC4)nc(C)cn3n2)c(OC)c1,-1%
COc1ccc(Cl)cc1C(=O)NCc1nnc2cc(-c3nc(C)no3)ccn12,i
CC(=O)Nc1ccc(N(C(=O)Cn2nnc3ccccc32)C(C(=O)NCc2ccccc2)c2ccc(C)cc2)cc1 (stereo not given),11µM*
O=C1CCCCC(C(=O)NCCc2ccncc2)N1 (stereo not given),10%
CCCCNc1ccc2nncn2n1,25%
CN(C)Cc1cn(C[C@H]2C[C@@H]3CCN2C[C@@H]3C(=O)NCc2ccc(F)cc2)nn1,-7%[44.1 µM]
O=C(Nc1cccc(Cl)c1F)N1CCC(Oc2ncccc2C(=O)N2CCOCC2)C1 (stereo not given),12%
Cc1cc(-c2ccc(C)c(S(=O)(=O)NC3CCCCC3)c2)on1,i
CSc1nccc(-c2cc(NCc3cccnc3)nc3[nH]ccc23)n1,10µM*
COc1ccc(-c2nc(C)nc3c2CN(Cc2ccc(NC(C)=O)cc2)CC3)cc1,i
COc1cc2c(cc1-c1cnn(C)c1)NC(=O)C21CCN(C(C)=O)CC1,i
CN1CCCC2(Cc3ccccc3CN(C(=O)Cc3ccc(O)cc3)C2)C1 (stereo not given),i
Cc1ccc(S(=O)(=O)N(C)C2CCCc3ccccc32)cc1 (stereo not given),i
N#Cc1ccc(C(=O)Nc2ccc3c(c2)N(C2CCCC2)C(=O)c2ccccc2S3)cc1,11µM*
CNC(=O)c1cc(-c2cnn(C)c2)cc2c1OCCN2Cc1cccnc1,-11%[44.1 µM]
CC1CCN(c2nc3c(S(=O)(=O)c4cccc(Cl)c4)nnn3c3ccsc23)CC1,13µM*
O=C(COc1ccccc1)N1CCCC(Nc2ccc(F)cc2)C1 (stereo not given),-7%
Cc1ccc(CN2C(=O)[C@@H]3C[C@@H](O)CN3C3(CN(Cc4ccc(C#N)cc4)C3)C2=O)o1,-19%[44.1 µM]
O=C(NCc1cccs1)c1ccc2c(c1)n(Cc1cccc(F)c1)c(=O)c1ccnn12,5.6µM*
CN(CC1CCOC1)S(=O)(=O)c1ccccc1F (stereo not given),50%[5.79 µM]
COc1cccc(S(=O)(=O)NCC2Cn3cccc3C(=O)N2C)c1 (stereo not given),-5%
Cc1cccc(CSc2nc3c([nH]c4ccccc43)c(=O)n2C)c1,27%
Fc1ccc(CN2CCC3(CC2)CC(c2cccc(C(F)(F)F)c2)=NO3)cc1,-7%
CN(C)[C@@H]1CN(C(=O)c2cccc(C#N)c2)C[C@H]1CO,9%
O=C(c1cc(-c2ccccc2F)n[nH]1)N1CCC2(CCCN(Cc3ccccc3F)C2)C1 (stereo not given),8.9µM*
SMILES,Pf Dd2 inh
COc1ccc(NC(=O)c2ccc3c(c2)N(Cc2cccc(Cl)c2)C(=O)c2ccccc2S3(=O)=O)cc1Cl,7.9µM*
CC(C)CN(CC(C)C)c1nnc(NC(=O)Nc2cccc(C(F)(F)F)c2)s1,11µM*
Cc1cccc(Cn2c(SCc3ccc(C(=O)NCCc4ccccc4)cc3)nc3cccnc32)c1,11µM*
COCC1CN(C(C)=O)CC12CCN(C(=O)Cc1ccc(OC)cc1)CC2 (stereo not given),i
O=C1CCN(Cc2cccc(F)c2)CCCC(c2nc(-c3cccnc3)no2)CCN1 (stereo not given),-17%
CCNC(=O)N1CCC(Oc2ccccc2-c2nc(-c3cnccn3)no2)C1 (stereo not given),-20%
O=C(NCC1CC1)c1nc2c(o1)CCN(Cc1cccc(O)c1)CC2,i
CC1=C[C@@H](CNC(=O)CCC(=O)O)[C@H](C(C)C)C[C@H]1CC(=O)N1CCN(C)CC1,1%[44.1 µM]
CCOC(=O)c1c(C)oc2ncnc(Nc3cccc(C(F)(F)F)c3)c12,29%
CCOC(=O)C1CCN(C(=O)c2cc3ccc4cccnc4c3[nH]2)CC1,16%
Cc1c(CC(=O)NC2CCOCC2)c2c(n1CCc1ccccc1)CCCC2=O,10µM*
CC(=O)N1CCc2ccc(C(=O)NC3CCCCCC3)cc21,i
CCCCNC(=O)C1c2ccccc2C(=O)N(Cc2ccccc2)C12CCCC2 (stereo not given),-6%
CCOc1ccccc1NC(=O)N1c2ccccc2Sc2ccccc21,13µM*
C=CCN(C)C(=O)[C@H]1CN2CCC1C[C@@H]2Cn1cc(CO)nn1 (stereo not given in full),27%[44.1 µM]
O=C(c1ccc2cc[nH]c2c1)N1CCc2c(nc3cc(-c4ccccc4)[nH]n3c2=O)C1,0%
Cc1nn2c(c1-c1ccccc1N1CCCC1)N(C(=O)C1CCOCC1)CCC2,-26%[44.1 µM]
CC(C)(C)OC(=O)N1CCC(c2c(C(=O)NC3CCN(Cc4ccccc4)CC3)cnn2-c2cccc(F)c2)CC1,-17%
COc1ccc(C(=O)NCC(=O)N2CCCCCNC(=O)CC2c2ccccc2)cn1 (stereo not given),14%
CC(=O)N1CCC(NC[C@H]2COCc3nc4ccccc4n32)CC1,7%[44.1 µM]
Cc1ccccc1Oc1ncccc1CNCc1cccc(O)c1,13µM*
COc1ccc(CSc2nc3ccncc3n2CC(=O)Nc2cc(C)cc(C)c2)cc1,49%
COc1ccc(NC(=O)c2c(NCc3cccs3)sc3c2CCC(C)C3)c(OC)c1 (stereo not given),10µM*
CS(=O)(=O)N1CCC(OC2CCN(C(=O)Nc3cccc(Cl)c3)CC2)CC1,i
COCCn1cnc2ccc(-c3ccc(F)cc3OC)nc2c1=O,i
SMILES,Pf Dd2 inh
CC(C)C(=O)N1CCCN(S(=O)(=O)c2ccccc2)CCC(=O)NCC1,-14%
C=CCc1ccccc1OCCN(C)Cc1nc(C)ccc1O,8.9µM*
COc1ccc(OC)c(S(=O)(=O)N2CCC(n3cnnc3C)CC2)c1,-23%
N#Cc1ccc(C(=O)NC2CCN(C(=O)N3CC4CC(C3)[C@H]3CCCC(=O)N3C4)CC2)cc1 (stereo not given in full),i
CN(C)c1nc2c(c(=O)[nH]1)CCN(Cc1ccc(F)cc1F)CC2,1%[5.79 µM]
CCN1CCN(C(=O)Cn2cccc(OC)c2=O)CC1(C)C,-9%
O=C1Nc2ccc(Br)cc2C(=O)N2CC[C@H](NS(=O)(=O)c3cccs3)C[C@@H]12,9%
CCOc1ccccc1NC(=O)C(=O)c1cc(C)n(-c2cccc(C)c2C)c1C,7.1µM*
CC(C)NC(=O)N1Cc2ccccc2OC2(CCN(C(=O)c3cccc4[nH]ccc34)CC2)C1,11µM*
Cn1c(=O)n([C@H]2CCCN(C(=O)c3cnccn3)C2)c2ncccc21,1%
CC(=O)N1CCC(C(=O)N2CCC(N3CC(OCC4CC4)C34CCOCC4)CC2)CC1 (stereo not given),9%
COc1cc(OC)cc(-c2onc(C)c2C(=O)NCc2cccc(C)c2)c1,i
Cc1ccc(F)cc1CN1CCOc2cc([S+](=O)([O-])N(C)C)ccc2C1,-11%[44.1 µM]
N#Cc1ccc(C(=O)N2CCOC[C@H](Oc3cnccn3)C2)cc1,27%[44.1 µM]
CC(c1cccs1)N(C)CC1CCCCC1 (stereo not given),11%[44.1 µM]
CC(C)NC(=O)c1cc(-c2ccc(S(C)(=O)=O)cc2)c2cnn(C)c2n1,3.2µM*
COCCOC1CCN(C(=O)Nc2cccc(C)c2)CC1,35%
O=C1CCC2(CCN1)CCN(S(=O)(=O)c1ccccc1F)CC2,41%
Cc1cc(Oc2nc3ccccn3c(=O)c2/C=C(\C#N)c2nc3ccccc3s2)ccc1Cl,i
Cc1ccn2c(Nc3ccc4c(c3)OCCO4)c(-c3ccccc3O)nc2c1,11µM*
O=C(c1ccccc1)N1CCCCC12Cc1ccccc1NC2=O (stereo not given),i
